# Screening data deposited in PubChem by National Center for Advancing Translational Sciences (NCATS).
# Compounds with a hit are over-represented: about 1.5% of the library has one in this group of screens.
# rTrxR1 inhibitor: rat TrxR1 inhibition; Potency, µM (doses to about 114 µM), for the others: at the highest dose activity change, negative = inhibition, most hits filed as inhibitors; recombinant rTrxR1, NADPH fluorescence consumption, selenite substrate; 390,000 tested, 1% active; note: potency is the fitted concentration of half-maximal effect; nearly all actives have a fitted effect of over 65% in size
#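 Rat TrxR1 (90 nM in the dispensed reagent) was pre-reduced with 400 uM NADPH for 5 min at room temperature, then incubated with compound for 15 min. After 400 uM selenite was added, NADPH fluorescence (Ex 340/Em 450 nm) was followed for 8 min.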
# IDH1 R132H inh: human IDH1 R132H inhibition; O75874; 390,000 tested, 0.093% active; Potency, µM (series often up to 76.6 µM), for inactives: top-dose activity change, negative = inhibition, most hits filed as inhibitors; AID 602179; IDH1-R132H enzyme, NADPH consumption, diaphorase/resazurin fluorescence; note: potency is the fitted concentration of half-maximal effect; nearly all actives have a fitted effect of over 65% in size
#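 IDH1-R132H (0.5 ug/mL) preincubated 30 min with compound, then NADPH (0.016 mM) and alpha-KG (2 mM) added; 80 min at RT, pH 7.5. Remaining NADPH coupled via diaphorase/resazurin to fluorescence (540/590 nm); concentration-response curves normalized to no-enzyme control.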
# FBPA coupling cs: counter-screen for Giardia aldolase inhibitors: coupling enzyme system; coupling enzyme system counterscreen, AmpLite Red fluorescence; activity change, negative = inhibition, % at 58.2 µM, hits read low; 290,000 tested, 0.67% active; AID 2472; in the data active = activity change below about -30%
#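 First, compound is pin-transferred into glyceraldehyde-3-phosphate coupling-enzyme reagent at 57.5 uM final and held 10 min at RT. Next, substrate, coupling system and AmpLite Red are added. After 20 min RT, fluorescence (525/598 nm) is read.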
# Eya2 phos inh: inhibitors of human Eya2 phosphatase activity; recombinant Eya2, OMFP fluorescence dephosphorylation (OMFP is methylfluorescein phosphate); Potency, µM (series often up to 76.9 µM), for the others: top-dose activity, negative = inhibition, usual class: inhibitors; 330,000 tested, 0.006% active; AID 488837; note: potency is the fitted concentration of half-maximal effect
# Target sequence (O00167 whole entry, looked up): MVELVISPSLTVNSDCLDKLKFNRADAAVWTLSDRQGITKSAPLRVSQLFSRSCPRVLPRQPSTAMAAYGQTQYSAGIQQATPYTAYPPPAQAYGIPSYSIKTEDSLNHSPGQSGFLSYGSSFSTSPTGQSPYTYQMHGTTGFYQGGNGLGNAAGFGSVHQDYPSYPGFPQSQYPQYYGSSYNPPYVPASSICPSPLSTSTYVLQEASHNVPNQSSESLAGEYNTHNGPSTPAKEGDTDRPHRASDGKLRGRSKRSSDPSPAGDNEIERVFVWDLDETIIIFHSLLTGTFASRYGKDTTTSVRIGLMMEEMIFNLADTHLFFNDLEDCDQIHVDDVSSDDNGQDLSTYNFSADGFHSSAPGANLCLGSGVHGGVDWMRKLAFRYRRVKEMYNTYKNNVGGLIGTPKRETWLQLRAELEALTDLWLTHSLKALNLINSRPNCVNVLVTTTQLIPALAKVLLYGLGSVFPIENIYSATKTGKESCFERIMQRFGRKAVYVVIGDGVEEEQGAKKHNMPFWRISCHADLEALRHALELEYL
#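 Eya2 protein (added as 0.2 uM solution) was preincubated with compound for 10 min at ambient temperature in 50 mM HEPES pH 7.5, 50 mM NaCl, 5 uM MgCl2, 0.05% BSA, 1 mM DTT. OMFP (added at 50 uM) then reacted 10 min; fluorescence read at 485/525 nm.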
# TrxR1 substrate: rat thioredoxin reductase 1 substrate activity | O89049 | purified TrxR1 substrate turnover, NADPH consumption readout | Potency, µM (top dose mostly 114 µM), for inactives: at the highest dose activity change, negative = substrate turnover | 390,000 tested, 0.01% active; note: potency is the fitted concentration of half-maximal effect; nearly all actives have a fitted effect of over 50% in size
#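 Rat TrxR1, dispensed at 90 nM, was prereduced with 400 uM NADPH (final) for 5 min at ~22 deg C, then incubated with compound 15 min before 400 uM selenite. A first-read NADPH fluorescence drop versus no-compound background flagged substrates.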
# Active calls of the source: *; ? = inconclusive; . = no result given; [ ] = another dose, or the depositor's remark. Unless noted, calls come from the whole dose curve; as a rule, active = well fitted curve in the direction sought with a large enough effect; inconclusive = small, poorly fitted or top-dose-only effect, or another doubt; inactive = no such curve, though single readings can be large; an effect the other way counts as inactive or inconclusive. % is set by controls: 0 for no effect and ±100 for the full control effect.
SMILES,rTrxR1 inhibitor,IDH1 R132H inh,FBPA coupling cs,Eya2 phos inh,TrxR1 substrate
Cn1c(SCC(=O)c2ccccc2)nnc1-c1cccnc1,6.6%,2.6%,-0.5,-26.3%,4.7%
CCCCCCn1c(SCC#N)nc2ccccc2c1=O,?,.,.,.,7.0%[0.0914 µM]
CN(C)c1ccc(/C=C/c2ccnc3ccc([N+](=O)[O-])cc23)cc1,-13.7%,.,.,.,12.3%
CC(=O)Nc1ccc(-c2nnc(SCc3ccccc3)n2C)cc1,5.1%,.,.,.,5.4%
Cc1cc2nc(-c3ccc(SCC(=O)N4CCN(C(=O)c5ccco5)CC4)nc3)[nH]c2cc1C,12.6µM*,7.6%,-1.4,8.8%,42.6%
Cc1ccc2cc(C(c3nnnn3CC3CCCO3)N3CCc4ccccc4C3)c(=O)[nH]c2c1 (centres undefined),?,-3.7%,-38.3*,-24.0%,-15.9%
Cc1ccc(NC(=O)CN(C)C(=O)c2cccc(S(=O)(=O)N3CCc4ccccc4C3)c2)cc1,.,-1.7%,.,.,.
Cc1cccc(CS(=O)(=O)Cc2ccc(C(=O)NC(C)c3ccccc3)o2)c1 (centres undefined),-0.9%[57.1 µM],3.4%,2.2,-2.9%,2.9%[57.1 µM]
CCCC[C@H](NC(C)=O)C(=O)N[C@H]1CC(=O)NCCCC[C@@H](C(N)=O)NC(=O)[C@H](Cc2c[nH]c3ccccc23)NC(=O)[C@H](CCCN=C(N)N)NC(=O)[C@@H](Cc2ccccc2)NC(=O)[C@H](Cc2cnc[nH]2)NC1=O,.,.,-0.1,.,.
CC1=C/C(=N\OS(=O)(=O)c2ccccc2)C(C(C)C)=CC1=O,?,23.7%,-70.1*,0.5%,-13.1%
CCOc1ccc2[nH]c(=O)c(C(c3nnnn3CC3CCCO3)N3CCc4ccccc4C3)cc2c1 (centres undefined),-13.8%,2.4%,-30.1*,-2.9%,32.5%
O=C1/C(=C/c2ccsc2)CC/C1=C\c1cccs1,2.8%[57.1 µM],.,.,-2.9%,6.3%[57.1 µM]
CCC(C)[C@@H](NC(=O)OC(C)(C)C)c1nnc(S(=O)(=O)Cc2cccc(C)c2)o1 (some centres undefined),1.78µM*,0.8%,-3.4,16.4%,-15.0%
CC(=O)OCC(NC(=O)C(COCc1ccccc1)NC(=O)OC(C)(C)C)C1OC(n2cc(F)c(=O)[nH]c2=O)C(OC(C)=O)C1OC(C)=O (centres undefined),18.3%[57.1 µM],.,1.1,.,0.7%
Cc1ccc(S(=O)(=O)C(C#N)c2nc3ccccc3nc2N2CCCC2)cc1 (centres undefined),-24.6%,-4.4%,-30.0*,15.5%,22.3%
COC(=O)N1C(=O)[C@](c2ccsc2)(C(C)C)N1C(=O)OC,25.1µM*,-7.9%,-6.1,5.0%,4.6%
CCOc1ccc(NC(=O)c2nc(S(=O)(=O)Cc3ccccc3)ncc2Cl)cc1,2.24µM*,.,.,.,-3.1%
CCc1ccc2[nH]c(=O)c(C(c3nnnn3CC3CCCO3)N3CCCc4ccccc43)cc2c1 (centres undefined),16.6%,-7.9%,-30.7*,-1.2%,-4.1%
O=C(Nc1c(Cl)cc([N+](=O)[O-])cc1Cl)c1cc(Cl)ccc1O,2.2%,.,.,.,-3.1%
Cc1ccc2nc(CS)[nH]c2c1,7.6%,.,.,.,4.1%[0.0914 µM]
COc1ccccc1S(=O)Cc1ccc(C(=O)NC2CCCC2)o1 (centres undefined),?,6.9%,-2.0,-12.9%,4.2%
Cc1ccc(-n2c(CCC(=O)O)ccc2-c2cccs2)cc1C,44.7µM*,-2.2%,14.4,18.8%,14.6%
O=C(C[n+]1cc(Br)cc2ccccc21)c1ccc(O)c(O)c1,-8.9%,.,.,.,-7.2%
Cc1cccc(C)c1NC(=O)CNC(=O)c1ccc(S(=O)(=O)NCc2ccco2)cc1,28.2µM*,-2.7%,.,-17.7%,3.5%
COc1ccc(-c2oc(=O)c3cc(OC)c(OC)cc3c2-c2ccc3c(c2)OCO3)cc1,38.1%,20.6%,.,6.9%,10.9%[57.1 µM]
SMILES,rTrxR1 inhibitor,IDH1 R132H inh,FBPA coupling cs,Eya2 phos inh,TrxR1 substrate
O=C/C=C/c1c(-c2ccccc2)cc2oc3ccccc3cc1-2,44.7µM*,0.0%,-3.2,11.5%,-5.0%
O=C(C[N+]1(CC(O)c2ccccc2)CCCCC1)c1ccccc1 (centres undefined),21.0%,.,.,.,5.6%
C=CCN1C=C2C(=O)C(C)(OC(=O)c3ccc(OC)cc3)C(=O)C(c3ccco3)=C2C=C1CCCC (centres undefined),7.08µM*,-15.0%,1.0,7.8%,12.3%[57.1 µM]
CCS(=O)(=O)c1nc(S(=O)(=O)c2ccc(C)cc2)c(NCc2ccccn2)s1,-5.5%,-6.2%,4.8,3.5%,-11.6%
Cc1cccc(C(=O)Nc2scc(-c3ccc(Br)cc3)c2C(=O)O)c1,4.8%[57.1 µM],17.9%,.,.,8.0%[57.1 µM]
O=C(NCCc1nc2ccccc2n1CCOc1ccccc1)C1CCCCC1,-4.1%,.,.,.,9.9%[0.0914 µM]
OC[C@@H](O)C(O)[C@H](O)[C@H](O)CO (some centres undefined),.,.,-2.3,.,.
CCCCN(CCCC)c1nc2ccccc2nc1C(C#N)C(=O)NCCCOC (centres undefined),39.8µM*,7.8%,-2.1,7.9%,3.5%
N#CC(C#N)=C1c2cc(S(N)(=O)=O)ccc2-c2ccc(S(N)(=O)=O)cc21,10µM*,12.1%,-18.1,1.3%,9.2%
CCN1CCN(C(c2ccc(SC)cc2)c2c(O)cc(C)n(CCOC)c2=O)CC1 (centres undefined),25.1µM*,14.8%,.,.,4.0%[57.1 µM]
CCCS(=O)(=O)c1nc(S(=O)(=O)c2ccc(C)cc2)c(NCc2ccccn2)s1,20µM*,10.7%,-1.1,-5.8%,1.4%
COc1ccc(CNc2nc(Cl)nc3nc[nH]c23)cc1,12.4%,.,.,.,3.2%
C=C[C@@H]1c2cc(C)ccc2N(S(=O)(=O)c2ccc(C)cc2)[C@H](c2ccc(C(C)(F)F)cc2)C1(C#N)C#N,28.8%,.,.,.,4.9%
COc1cc(OC)c(NC(=O)c2nn(C)c3c2COc2ccccc2-3)cc1Cl,15.8µM*,13.6%,.,.,6.2%
COC(=O)c1cscc1S(=O)(=O)Cc1ccccc1,20µM*,-0.3%,-4.4,7.2%,0.5%
CC(C)[C@H](NC(=O)[C@H](CC(=O)O)NC(=O)CNC(=O)[C@@H](N)CCCN=C(N)N)C(=O)O,.,.,-0.2,.,.
O=C(CCCC[C@@H]1SC[C@H]2NC(=O)N[C@H]12)Nc1ccc(C(=O)O)cc1,.,.,1.5,.,.
C[C@H](NC(=O)[C@@H](N)Cc1ccc(O)cc1)C(=O)NCC(=O)N[C@H]1CSSC[C@@H](C(=O)O)NC(=O)[C@H](CO)NC(=O)[C@H]([C@@H](C)O)NC(=O)[C@H](Cc2ccccc2)NC(=O)[C@H]([C@@H](C)O)NC(=O)[C@H](CCCCN)NC(=O)[C@H](Cc2c[nH]c3ccccc23)NC(=O)[C@H](Cc2ccccc2)NC(=O)[C@H](Cc2ccccc2)NC(=O)[C@H](CC(N)=O)NC(=O)[C@H](CCCCN)NC1=O,.,.,1.2,.,.
CCOc1cccc(CNc2ccc(O)cc2)c1OCc1ccccc1Cl,?,0.0%,1.3,-25.4%,-0.6%
O=C1CC(Nc2ccc(N3CCOCC3)cc2)C(=O)N1c1ccccc1F (centres undefined),79.4µM*,2.1%,-1.9,-12.0%,2.3%
C=CC[n+]1cccc2cccc(O)c21,14.2%,.,.,.,-0.1%
COn1c2c(c3c4nonc4ccc31)CCCC2,?,17.4%,-42.9*,19.3%,?
CC(C)(C)Nc1oc(-c2ccccc2)nc1-c1cccc2ccccc12,.,.,0.4,.,.
O=C1Nc2ccccc2/C1=C/C(=O)c1cccs1,-66.9%,2.3%,-3.8,12.7%,-5.1%
CC(=O)N(c1ccccc1C)C1CCCC1,0.4%,3.1%,1.2,2.5%,-1.9%
